Source: ChEMBL document CHEMBL4513146, “CO-ADD screening of Karazin Kharkiv National University (Ukraine) compounds”
Entries with a potency or affinity are not part of this list.

How the values were obtained:
Klebsiella pneumoniae = conditions: Concentration 32 ug.mL-1;; ASSAY_TEST Inhibition of Bacterial Growth; detection method Absorption (OD600); MEDIA CAMHB; plate type 384well; NBS; CORNING #3640; time 18 hr
Candida albicans = conditions: Concentration 32 ug.mL-1; ASSAY_TEST Inhibition of Fungal Growth; detection method Absorption (OD530)
Cryptococcus neoformans = conditions: Concentration 32 ug.mL-1; ASSAY_TEST Inhibition of Fungal Growth; detection method Resazurin; Absorption (OD600-OD570); plate type 384well; NBS; CORNING #3640

Row | Compound | Inhibition (Klebsiella pneumoniae) [%] | Inhibition (Candida albicans) [%] | Inhibition (Cryptococcus neoformans) [%]
1 | CCOC(=O)c1ccc(NC(=O)Cn2nc3c(N4CCOCC4)nccn3c2=O)cc1 | 11.56 | 3.03 | -14.12
2 | Cc1ccc(-c2ccc3nn(Cc4ccc(N5CCCC5=O)cc4)c(=O)n3n2)cc1 | 8.04 | 1.53 | -7.16
3 | COc1cccc(-n2ccn3c(SCc4ccc(Cl)cc4)nnc3c2=O)c1 | 9.45 | 2.03 | -6.31
4 | CSc1cccc(NC(=O)Cn2nc3c(SC4CCCCC4)nccn3c2=O)c1 | 1.73 | -2.6 | -1.74
5 | Cc1ccc(Sc2nccn3c(=O)n(CC(=O)Nc4ccc(Br)cc4)nc23)c(C)c1 | 5.96 | -1.11 | -6.8
6 | COc1ccccc1NC(=O)Cn1nc2c(SCc3ccccc3)nccn2c1=O | 0.49 | 5.7 | -17.11
7 | COc1cccc(Oc2nccn3c(=O)n(CC(=O)Nc4cc(C)c(Cl)cc4OC)nc23)c1 | -0.9 | 1.25 | -7.05
8 | O=C(CSc1nnc2c(=O)n(-c3ccc(F)c(F)c3)ccn12)c1c[nH]c2ccccc12 | 5.97 | 22.97 | -8.04
9 | CCCCc1ccc(NC(=O)Cn2c(=O)c3nnc(CCC)n3c3ccccc32)cc1 | 6.31 | 4.08 | -20.48
10 | COc1ccccc1N1CCN(C(=O)CSc2nnc3c(=O)n(-c4ccccc4)ccn23)CC1 | 9.27 | 1.3 | -12.92
11 | Cc1ccccc1CN(c1cccc(F)c1)S(=O)(=O)c1ccc2nncn2c1 | 6.25 | 3.9 | -4.05
12 | CCOc1ccc(NC(=O)Cn2nc3c(Sc4cccc(F)c4)nccn3c2=O)cc1 | -0.38 | 0.06 | -4.31
13 | COc1ccc(N(Cc2cc(F)cc(F)c2)S(=O)(=O)c2ccc3nnc(C)n3c2)cc1 | 10.99 | 0.79 | -7.83
14 | CCOc1ccc(NC(=O)Cn2nc3ccc(-c4ccc(C)c(C)c4)nn3c2=O)cc1 | 4.27 | 1.39 | -10.52
15 | O=C(Cn1nc2c(Oc3ccccc3)nccn2c1=O)Nc1ccc(Br)cc1F | -1.93 | 5.04 | -11.28
16 | Cc1ccccc1CN(c1ccc(C(C)C)cc1)S(=O)(=O)c1cccn2cnnc12 | 21.6 | 3.03 | -21.28
17 | O=C(Cn1nc2ccc(C(=O)NCc3ccccc3)cn2c1=O)Nc1ccc(Br)cc1 | -0.54 | 2.27 | -19.25
18 | O=C(Cn1nc2c(Sc3ccccc3)nccn2c1=O)Nc1cccc(Cl)c1F | 13.46 | 0.76 | -9.38
19 | O=c1c2sccc2n2c(=O)n(Cc3cccc(Br)c3)nc2n1Cc1cccs1 | -22.43 | 62.43 | -21.53
20 | COc1ccccc1Cn1c(=O)c2sccc2n2c(=O)n(Cc3c(F)cccc3Cl)nc12 | 8.3 | -2.27 | -30.55
21 | O=C(CSc1nnc2c(=O)n(-c3ccc(Br)cc3)ccn12)Nc1ccc(F)cc1 | 8.05 | 10.99 | -11.61
